# TSHR antag – antagonists of human thyroid stimulating hormone receptor; P16473; TSHR-expressing cells, TSH-stimulated cAMP HTRF, 2 h; hits give low values; activity change, negative = inhibition, % at 11.5 µM; actives 0.2% (n = 330,000); AID 504810;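 active = activity change below a set negative limit, meaning inhibition stronger than a set level, cut at about -70% in these data; inconclusive = activity change between two set negative limits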; also: % is scaled to controls: 0 for no effect and ±100 for the full control effect
#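 Antagonism was scored as loss of TSH-driven cAMP in TSHR cells, stimulated with 4nM TSH (EC80) for 2 hours at 37 deg C and detected by homogeneous HTRF competition immunoassay.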
# gsp antag – gsp mutant antagonism. gsp-mutant cells, cAMP HTRF, 30 min. Potency, µM (highest dose often 76.9 µM), for the others: top-dose activity change, negative = inhibition, most hits filed as inhibitors. actives 0.4% (n = 340,000). AID 624288; calls by dose curve; cell line not stated here;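 also: intracellular cAMP measured with PDE inhibitor Ro 20-1724 present during compound exposure; potency is read from the fitted curve at half-maximal effect; % is scaled to controls: 0 for no effect and ±100 for the full control effect; nearly all actives have a fitted effect of over 65% in size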
#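 Cells in G418 medium, seeded 16-24 h, 37C; buffer exchange to DPBS + 1 mM CaCl2, 0.5 mM MgCl2, 0.05% BSA; cpds in DMSO + […] (300 uM stock), 30 min 37C; HTRF cAMP detection.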
# gsp agonist – gsp mutant agonism; gsp mutant cells, cAMP HTRF, 30 min; Potency, µM (doses to about 76.9 µM), without a hit: top-dose activation (cAMP increase), most hits filed as activators; actives 0.13% (n = 340,000); AID 624287; active = well fitted activation curve with a large enough effect; inconclusive = small, poorly fitted or top-dose-only effect, or another doubt; inactive = no such curve, though single readings can be large or run the other way; cell line not stated here;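 also: phosphodiesterase inhibitor Ro 20-1724 added with compounds to block cAMP breakdown; potency is read from the fitted curve at half-maximal effect; nearly all actives have a fitted effect of over 60% in size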
#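 Cells in DMEM/10% FBS with G418 were pretreated with compounds in DMSO plus […] (300 uM stock) for 30 min at 37C. cAMP was measured by HTRF (cAMP-d2 plus anti-cAMP antibody-K) after 30 min at room temperature.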
# Akt phos inh – blocks phosphorylation of Akt; Neuro2A IGF-stimulated pAkt S473 HTRF, 20 min; hits give low values; activity change, % for hits at 50 µM; actives 0.32% (n = 360,000); AID 651550; in the data active = activity change below about -80%; inconclusive = mostly about -51% to -80%; also: % is scaled to controls: 0 for no effect and ±100 for the full control effect
#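 Single-point screen (50 µM final compound) in Neuro2A cells stimulated 20 min with 6 nM IGF at 37 deg C. After lysis, Ser473-phosphorylated Akt read by HTRF (ex 330 nm, em 615/665 nm) as the 665/615 ratio.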
# RXFP1 agonist – activates the human relaxin receptor RXFP1 | actives 0.3% (n = 370,000) | Potency, µM (titrated, usually from 57.5 µM), for inactives: at the highest dose activation, most hits filed as activators | HEK293T-RXFP1 cAMP TR-FRET, 30 min; response scale: percent of porcine relaxin response, buffer zero; active = well fitted activation curve with a large enough effect; inconclusive = small, poorly fitted or top-dose-only effect; also: potency is read from the fitted curve at half-maximal effect; % is scaled to controls: 0 for no effect and ±100 for the full control effect; nearly all actives have a fitted effect of over 60% in size
#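 Agonist response is measured as cAMP accumulation in an RXFP1-transfected HEK293T line under PDE4 inhibition. Values are scaled between buffer-only and 29 nM porcine relaxin, and EC50s come from standard Hill equation fits.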
# RXFP1 antag – RXFP1 (human) relaxin receptor antagonism; actives 0.59% (n = 350,000); AID 1259400; HEK293-RXFP1, relaxin-stimulated cAMP HTRF, 30 min; hits give low values; activity change, negative = inhibition, % at 57.5 µM; Q9HBX9;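 active = activity change of -60% or lower, but not beyond a set lower limit; inconclusive = change between -60% and -40%, or beyond the set limit; inactive = change above -40%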; also: % is scaled to controls: 0 for no effect and ±100 for the full control effect
# * = called active by the depositor; i = inactive; ? = inconclusive; . = not tested or not shown; [ ] = another dose, or the depositor's remark. This is a sample that favours compounds with a hit; in the whole collection about 1.3% have one here.
SMILES,TSHR antag,gsp antag,gsp agonist,Akt phos inh,RXFP1 agonist,RXFP1 antag
O=C1C(Cl)=C(NCc2ccco2)C(=O)c2ccccc21,.,-5.8%,-2.0%,i,.,1.7
CCOC(=O)c1sc(NC(=O)CN(CC)CC)c(C(=O)OCC)c1C,6.3,22.6%,1.7%,-81.1%*,5.6%,-3.9
CCOC(=O)C(C)Sc1ccc2nnc(-c3ccc(F)cc3)n2n1 (stereo unspecified),-9.8,-9.0%,20.6%,i,7.9%,-5.8
CN(CC(=O)Nc1cccc(F)c1)C(=O)CSc1ccc(Br)cc1,0.4,-17.5%,0.0%[15.4 µM],i,0.2%,-71.8*
O=C(Cn1ccn(-c2cccc(Cl)c2)c(=O)c1=O)c1ccc(F)cc1,.,.,.,.,5.2%,3.1
CN(C)S(=O)(=O)n1cnc([C@H]2c3c(ncn3Cc3ccccc3)C[C@H]3COC(=O)[C@@H]32)c1,17.8,50.1µM*,-7.3%,i,0.9%,.
CCOC(=O)C1=C(O)/C(=C/c2cccc(OC)c2O)N=C1C,-13.7,-21.4%,-52.4%,i,-0.9%,-63.5*
CCCC(=O)NC1=C(Cl)C(=O)c2ccccc2C1=O,.,44.7µM*,-2.0%,i,.,?
CCOc1cc2c(cc1/C=C(/C#N)c1ccc(C(=O)O)cc1)OCO2,-15.0,35.5µM*,-1.1%,i,-2.2%,-5.1
CC(C)(C)c1nnc(NS(=O)(=O)c2ccc(N)cc2)s1,.,.,.,.,.,8.2
CC1CCc2cc(F)ccc2N1C(=O)CSc1nnc2c(n1)[nH]c1ccccc12 (stereo unspecified),-1.2,-25.1%,-0.2%[15.4 µM],i,0.3%,-62.3*
CCOc1ccc(CC(=O)NCc2ccc3c(c2)CCN3C(=O)c2ccccc2)cc1OCC,.,.,.,.,0.5%,-28.5
COc1ccc(OC)c2c(N3CCN(C)CC3)cc(C(F)(F)F)nc12,3.5,-2.0%,-4.0%,i,2.3%,-4.7
CCOc1ccc(-n2c(=O)c3sccc3n(CC(=O)NCC3CCCO3)c2=O)cc1 (stereo unspecified),19.8,4.8%,4.8%,i,1.2%,-17.8
CC1CC1C(=O)OCc1cc(=O)n2cc(Br)ccc2n1 (stereo unspecified),1.0,5.0%,?,i,16.4%,1.2
COc1ccc(C(=O)C2CCCN(Cc3cc(C)c(O)c(C)c3)C2)c(OC)c1 (stereo unspecified),1.8,3.7%,-7.4%[15.4 µM],i,1.9%,7.7
CCc1cccc2c(C(=O)COC(=O)[C@@H]3CC(O)CN3S(=O)(=O)c3ccccc3[N+](=O)[O-])c[nH]c12 (stereo partly specified),-0.1,-13.2%,9.3%,i,.,-80.0*
Cc1cccc(C(=O)Nc2cccc3cccnc23)c1,-0.4,-11.4%,3.1%,i,-0.7%,-5.3
CCOc1ccnc2c1c(=O)n(Cc1cc(OC)cc(OC)c1)c(=O)n2C,-139.8*,7.8%,-14.3%,i,-1.8%,2.2
CC1(C)[C@@H](O)CC[C@]2(C)C3C(O)C=C4[C@H]5C[C@@](C)(C(=O)O)CC[C@]5(C)CC[C@]4(C)[C@]3(C)CC[C@@H]12 (stereo partly specified),-17.2,.,.,.,0.0%,.
CC(C)(C)c1csc(NC(=O)c2ccc(Cl)s2)n1,12.7,?,-18.2%,i,-1.3%,-100.7*
COc1ccc(NC(=O)CN2CCCC2c2cccs2)cc1S(=O)(=O)N1CCCCC1 (stereo unspecified),-28.7,35.5µM*,16.8%,i,1.9%,-38.3
Cc1[nH]c(=S)[nH]c(=O)c1CCOc1ccccc1,10.2,5.5%,24.2%,i,-1.4%,-81.3*
O=C(CN1C(=O)c2ccc(Br)cc2C1=O)NCC1CCCO1 (stereo unspecified),41.2,13.1%,7.08µM*,i,?,11.2
CCOc1ccc(CCNS(=O)(=O)c2ccc(-c3ccc(=O)[nH]n3)o2)cc1OCC,-6.1,-7.3%,-3.1%,i,1.5%,7.9
Cc1cc(C)n2c(Nc3ccccc3)c(-c3ccccc3)nc2n1,.,.,.,.,7.1%,-9.6
Cc1cc(O)c(C(C)C)cc1NC(=S)Nc1cc(C(C)C)c(O)cc1C,.,28.2µM*,-1.4%,i,.,-15.4
O=C(CSc1nnc(CNC(=O)c2ccco2)o1)Nc1ccc(F)cc1,3.4,12.9%,?,i,-0.2%,-4.0

# Screens from PubChem BioAssay.
